An excerpt weighted towards active compounds, which were near 2.6% of everything screened.
Bim-Mcl-1 – inhibitors of Bim peptide binding to Mcl-1, primary screen, biochemical, bead-based flow cytometry, multiplex; AID 1009, 2008; Bim peptide-Mcl-1 binding; actives 0.1% (n = 190,000); inhibition, % at 10 µM; Induced myeloid leukemia cell differentiation protein Mcl-1 (Homo sapiens), Q07820; in the data active = inhibition above about 40%;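 note: 0% = no compound tracer wells and 100% = peptide blocker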
Target sequence (Q07820 whole entry, looked up): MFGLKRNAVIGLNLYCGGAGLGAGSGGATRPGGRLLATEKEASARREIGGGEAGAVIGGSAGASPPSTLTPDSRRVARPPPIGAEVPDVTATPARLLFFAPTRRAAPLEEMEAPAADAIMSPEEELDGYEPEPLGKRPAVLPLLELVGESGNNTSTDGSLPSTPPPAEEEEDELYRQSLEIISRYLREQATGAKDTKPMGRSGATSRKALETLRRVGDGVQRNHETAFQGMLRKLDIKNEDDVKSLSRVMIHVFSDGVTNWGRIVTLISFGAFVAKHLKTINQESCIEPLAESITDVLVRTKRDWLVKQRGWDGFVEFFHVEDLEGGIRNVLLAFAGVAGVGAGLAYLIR
MCL1 BIM primary – inhibitors of MCL1 binding to BIM-BH3, primary screen, biochemical, fluorescence polarization. Induced myeloid leukemia cell differentiation protein Mcl-1 (Homo sapiens), Q07820. GST-MCL1 / FITC-Bim-BH3 fluorescence polarization. inhibition, % at 10.9 µM. actives 0.68% (n = 320,000);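 active = inhibition above the mean inhibition of all tested compounds plus 3 SD, set per campaign, cut at about 40% in these data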;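 note: 0% = DMSO wells and 100% = unlabeled Bim-BH3 peptide control; higher means more loss of mP so more displacement of Bim peptide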
Mcl1 Bid PPI – Mcl-1/Bid binding inhibitors, primary screen, biochemical, TR-FRET, 1536-well; TR-FRET Mcl-1/Bid-Dy647 peptide binding; inhibition, % at 21.7 µM; Induced myeloid leukemia cell differentiation protein Mcl-1 (Homo sapiens), Q07820; AID 1021, 2008; actives 0.97% (n = 220,000);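 active = compounds that cut the binding signal by more than half at the single screening dose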;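 note: His-tagged Mcl-1 with europium anti-His antibody binding Bid BH3 peptide; 0% = Mcl-1 plus peptide wells and 100% = peptide-only wells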
14-3-3 Bad inh – inhibitors of 14-3-3 zeta/Bad binding, primary screen, biochemical, TR-FRET, bovine 14-3-3 zeta. inhibition, % at 21.7 µM. TR-FRET 14-3-3zeta/Dy647-pBad peptide displacement, 1 h. actives 0.71% (n = 220,000);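 active = inhibition above about 70%, limit read from the data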;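 note: 0% = full 14-3-3 plus peptide FRET controls and 100% = background without 14-3-3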
Target sequence (P63103 whole entry, looked up): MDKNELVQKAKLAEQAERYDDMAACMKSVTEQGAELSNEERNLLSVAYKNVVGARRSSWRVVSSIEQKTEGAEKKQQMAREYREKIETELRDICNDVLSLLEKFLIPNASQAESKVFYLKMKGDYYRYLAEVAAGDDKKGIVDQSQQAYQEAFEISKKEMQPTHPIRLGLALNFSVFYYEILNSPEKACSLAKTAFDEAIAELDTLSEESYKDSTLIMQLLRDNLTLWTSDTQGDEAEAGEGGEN
Mcl1 Noxa PPI – Mcl-1/Noxa binding inhibitors, primary screen, biochemical, TR-FRET, 1536-well; TR-FRET Mcl-1/Noxa peptide binding, 2 h; inhibition, % at 21.7 µM; actives 1.5% (n = 220,000);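 active = compounds that cut the protein-peptide binding signal by more than 50% relative to plate controls in a single-dose test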;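 note: His-tagged Mcl-1 with rhodamine Noxa BH3 peptide and terbium anti-His antibody; 0% = Mcl-1 plus Noxa peptide wells and 100% = peptide-only wells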
eIF4E-4G inh – eIF4E–eIF4G protein interaction inhibitors, primary screen, biochemical, uHTS, TR-FRET, eIF4GI fragment; Eukaryotic translation initiation factor 4E (Mus musculus) + Eukaryotic translation …; TR-FRET eIF4E-eIF4GI(517-606) binding, 2 h; inhibition, % at 21.7 µM; actives 0.37% (n = 220,000);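 active = inhibition above about 30%, limit read from the data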;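 note: 0% = full FRET control wells and 100% = background wells lacking eIF4GI fragment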
* marks the source's active call; other numbers are inactive results; x = no result shown; [ ] = dose if it differs, or a comment.

SMILES | Bim-Mcl-1 | MCL1 BIM primary | Mcl1 Bid PPI | 14-3-3 Bad inh | Mcl1 Noxa PPI | eIF4E-4G inh
Nc1ccc(-c2cnc[nH]2)cc1[N+](=O)[O-] | x | 5 | -68 | 1 | 16 | 0
Cc1ccc2nc(-c3ccc(NC(=O)CCN4C(=O)c5ccccc5C4=O)cc3)sc2c1 | -2 | -7 | 56* | 40 | 49 | 0
CC(C)(C)OC(=O)N1C[C@H](O)C[C@H]1C(=O)OCC(=O)c1ccc([N+](=O)[O-])cc1 | x | 2 | x | x | x | x
COc1ccc(N2CCN(C(=O)c3ccc4c(c3)OCO4)CC2)cc1 | -2 | 0 | 86* | -3 | -6 | -5
COc1ccccc1/C=C/C=N/N1CCN(Cc2ccc(Cl)cc2)CC1 | -2 | -6 | -7 | 74* | 29 | 0
c1ccc(CN(Cc2cccs2)C(c2cccs2)c2nnnn2C2CCCC2)cc1 (configuration not stated) | 1 | 2 | 0 | 87* | 3 | -5
CC(C)(C)c1ccc(/C([O-])=C(/C(=S)NCc2ccco2)[n+]2ccccc2)cc1 | -3 | 23 | -52 | -17 | 10 | -17
CC1CC(C)CN(C(=O)C(Cc2ccccc2)NC(=O)c2ccccc2)C1 (configuration not stated) | x | 6 | x | x | x | x
CC(C)c1ccc(OCc2ccc(C(=O)N(C)C)o2)cc1 | x | -5 | x | x | x | x
CCCCn1c(N)c(N(CC(C)C)C(=O)c2cccs2)c(=O)[nH]c1=O | x | -7 | x | x | x | x
COCCNC(=O)CC(NS(=O)(=O)c1ccc(C)cc1)c1ccco1 (configuration not stated) | -1 | 2 | -14 | -4 | 3 | 0
Cc1occc1C(=O)/C(C#N)=C/c1ccc(O)c(Br)c1 | x | -94 | x | x | x | x
Cc1[nH]n(-c2ncc(-c3ccccc3)s2)c(=O)c1C(c1ccc(Cl)cc1)C(C#N)C#N (configuration not stated) | 0 | 10 | 18 | -16 | 81* | -1
O=C(O)C1=C[C@H](C2CC2)C[C@H](OCCCCO)O1 | 44* | 7 | -13 | -2 | -21 | 1
CCOc1ccccc1C(=O)NCc1ccc2c(c1)OCO2 | -2 | 3 | 0 | 3 | -9 | -7
CN1CCN(Cc2cccc(Oc3ccccc3)c2)CC1 | 1 | 9 | 35 | 70* | 27 | 13
Cc1cccn2c(CNCC3(c4ccccc4)CCCC3)c(C(=O)N3CCOCC3)nc12 | -1 | 7 | -33 | -1 | -9 | 1
CCN(c1ccccc1)S(=O)(=O)c1ccc(F)cc1 | -2 | 0 | 14 | 5 | 14 | 3
O=c1nc(/C=C/c2cccn2-c2ccc([N+](=O)[O-])cc2)cc(C(F)(F)F)[nH]1 | 0 | -47 | -63 | 12 | 57* | 21
COc1ccc2[nH]c(=O)c(CNc3cccc(C)c3)cc2c1 | -5 | 30 | -8 | 3 | 51* | 2
Cc1ccc(/C=C/C(=O)Nc2cccc(S(=O)(=O)N3CCOCC3)c2)o1 | -5 | -19 | -1 | -7 | 53* | 0
NC(=O)CSc1ccc(S(=O)(=O)N2CCOCC2)cn1 | x | 43* | x | x | x | x
Cc1cccc2c3nc4ccccc4nc3n(C)c12 | x | 40* | x | x | x | x
COc1ccc(-c2csc(Nc3ccc(S(N)(=O)=O)cc3)n2)cc1OC | 1 | 6 | -30 | -12 | 51* | 0
O=C(CCN1CCN(c2ccccc2)CC1)N/N=C/c1ccc(O)c(O)c1O | 9 | x | -84 | 5 | 77* | 14
SMILES | Bim-Mcl-1 | MCL1 BIM primary | Mcl1 Bid PPI | 14-3-3 Bad inh | Mcl1 Noxa PPI | eIF4E-4G inh
COC(=O)c1cc2c(-c3ccccc3)cc3ccccn3c-2c1C(=O)OC | 0 | 48* | -62 | -35 | -10 | -27
Cc1csc(NC(C)c2nc3cc(Cl)c(Cl)cc3n2CCCO)n1 (configuration not stated) | x | -6 | x | x | x | x
Nc1nc2nc(SCC(=O)N3CCCc4ccccc43)[nH]c2c(=O)[nH]1 | 0 | 2 | -10 | 9 | 59* | 5
Nc1cc(C(=O)OCC(=O)N2CCC(Cc3ccccc3)CC2)ccc1Cl | x | -2 | x | x | x | x
CC(=O)OCCn1c(C)[n+](CCOC(C)=O)c2cc(Cl)c(Cl)cc21 | -5 | -25 | 3 | 3 | 22 | 7
CN(C(=O)CCN1C(=O)c2ccccc2C1=O)c1ccccc1 | x | 2 | x | x | x | x
NS(=O)(=O)c1ccc(CCNC(=O)c2cc(-c3ccccn3)nc3ccc(Br)cc23)cc1 | 5 | 5 | -36 | -2 | 22 | 2
c1cc2c3c(cccc3c1)NC1(CCCCCC1)N2 | 7 | 20 | -16 | -13 | 36 | -11
OC(COCc1ccccc1)CN1CCN(Cc2ccc3c(c2)OCO3)CC1 (configuration not stated) | -1 | -5 | 9 | 13 | 55* | 1
CC(C)CNC(=O)CN1c2cccc3cccc(c23)S1(=O)=O | x | -2 | x | x | x | x
O=C(c1cnn2c(C(F)(F)F)cc(-c3cccs3)nc12)N1CCOCC1 | 0 | 0 | 69* | -5 | 10 | -3
COc1ccc(N=C2NC(=O)/C(=C/c3ccco3)S2)cc1 | x | 4 | -37 | -10 | -4 | 0
CCn1c(SCC(=O)N/N=C(/C)c2ccncc2)nc2ccccc21 | x | -4 | -18 | -1 | 0 | -3
COc1cccc(C(=O)Nc2nnc(-c3ccc(F)cc3)o2)c1 | x | 9 | -84 | -8 | -77 | 95*
COc1ccc(C(=O)N2CCC(N3CCN(c4ccccc4)CC3)CC2)cc1 | -3 | 1 | 37 | 89* | -5 | 1
Cc1ccc(/C=C2\Oc3c(ccc(O)c3CN3CCN(C)CC3)C2=O)cc1 | 0 | 42* | 0 | -8 | -13 | 0
CC(CCCN(C)C)C(Cc1ccccc1)c1ccccc1 (configuration not stated) | x | -5 | x | x | x | x
CCC(=O)Nc1cccc(C2=NOC3(C2)C[C@@H](C(N)=O)N(C(=O)COc2ccc(Cl)cc2)C3)c1 (some centres not stated) | x | -1 | -23 | 5 | -12 | -1
Cn1c(SCc2cccc(F)c2)nnc1-c1ccncc1 | x | -2 | x | x | x | x
C=CCc1c(C)[nH]c2c(OC)cccc2c1=S | -1 | 8 | 26 | -5 | 60* | -1
Cc1[nH]c2ccccc2c1C(Nc1nccs1)c1ccncc1 (configuration not stated) | -4 | 12 | -71 | -11 | 4 | -2
O=c1c(C(c2c(O)nc3n(c2=O)CCS3)c2cccc3ccccc23)c(O)nc2n1CCS2 | 1 | 4 | -11 | 58 | 53* | 2
Cc1ccc(Nc2nnc(SCC(=O)NCc3ccco3)s2)cc1 | -3 | x | -73 | -13 | 53* | 1
CCOC(=O)N1CC=C2C(C#N)=C(N)C(C#N)(C#N)[C@H](c3ccsc3)[C@H]2C1 | 2 | 39 | -46 | -7 | 3 | -10
COc1ccc(-c2oc3ccccc3c2C(=O)OCc2ccccc2)cc1 | x | 6 | x | x | x | x
